The text below walks through data of PubChem BioAssay (Tox21).

Test [1] in a line: qHTS assay to identify small molecule agonists of the vitamin D receptor (VDR) signaling pathway - cell viability counter screen (AID 743224). Note: nearly all actives have a fitted effect of over 50% in size. In short, it runs like this:
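Luminescence from CellTiter-Glo, read after 30 min at room temperature, reports viability of VDR-bla cells treated with compounds for 16 h at 37C in the wells used for the beta-lactamase FRET read.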
For orientation: In qHTS, concentration-response curves come from the screen itself.

Test [2] is described as follows: qHTS assay to identify small molecule antagonists of the vitamin D receptor (VDR) signaling pathway - cell viability counter screen (AID 743225). Note: nearly all actives have a fitted effect of over 50% in size. The gist of the method:
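Luminescent cell viability (CellTiter-Glo) in VDR-bla HEK 293T cells after 16 h compound exposure at 37C in the presence of 3 nM final 1-alpha,25-dihydroxy vitamin D3.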

Test [3] is described as follows: qHTS assay to identify small molecule agonists of the NFkB signaling pathway - cell viability counter screen (AID 1159515; calls by dose curve; note: nearly all actives have a fitted effect of over 55% in size). The gist of the method:
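Luminescence from CellTiter-Glo (30 min, room temperature) gives viability, measured in the same wells as the beta-lactamase reporter read. Cells were NFkB-bla ME-180, 2,000 per well, treated 5 hr with compounds.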

Test [4] is described as follows: qHTS assay to identify small molecule agonists of the endoplasmic reticulum stress response signaling pathway (AID 1159516; active = well fitted activation curve with a large enough effect in the signal ratio in the repeat runs, not every such curve was filed as active; the % refers to the signal ratio). The gist of the method: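 Read-out is beta-lactamase cleavage of a FRET substrate (405 nm excitation; 460 and 530 nm emissions) in ESRE-bla HeLa cells after a 5 hr compound exposure at 37 C. Substrate incubation ran 2 hr at room temperature.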

Test [5] in a line: qHTS assay to identify small molecule agonists of the endoplasmic reticulum stress response signaling pathway - cell viability counter screen (AID 1159517; calls by dose curve; note: nearly all actives have a fitted effect of over 50% in size). The gist of the method: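 HeLa cells carrying an ESRE-driven beta-lactamase reporter receive compound for 5 hr at 37 C. Cell viability is then gauged with CellTiter-Glo by luminescence, 30 min at room temperature.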
Test [6] is described as follows: qHTS assay to identify small molecule antagonists of the retinoid-related orphan receptor gamma (ROR-gamma) signaling pathway - cell viability counter screen (AID 1159520). Note: nearly all actives have a fitted effect of over 50% in size. The gist of the method: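 Cytotoxicity was read from cellular ATP (CellTiter-Glo luminescence) after 16 hr at 37 C with 1 uM doxycycline induction. The inducer was added 2 hr after compound transfer to Tet-on ROR gamma CHO cells.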

The target in test [7] is Nuclear receptor ROR-gamma (Homo sapiens) (UniProt P51449). In words: qHTS assay to identify small molecule antagonists of the retinoid-related orphan receptor gamma (ROR-gamma) signaling pathway (AID 1159521; note: nearly all actives have a fitted effect of over 50% in size; note: potency is the fitted concentration of half-maximal effect). In short, it runs like this: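 CHO cells expressing RORγ under a TET-on promoter, luciferase under RORE control. Dox 1 uM final, 16 h; compounds added 2 h prior. Luminescence decrease measured.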

Test [8] is described as follows: qHTS assay to identify small molecule agonists of the AP-1 signaling pathway - cell viability counter screen (AID 1159525; calls by dose curve; note: nearly all actives have a fitted effect of over 55% in size; note: potency is the fitted concentration of half-maximal effect). The gist of the method: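 Luminescent ATP readout (Cell Titer Glo, 30 min RT), normalised to DMSO and tetra n-octyl ammonium bromide controls. Cells were ME-180 AP-1-bla in 0.5% dialyzed FBS Opti-MEM, with a 5 h, 37 °C compound exposure.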
A short description of test [9]: qHTS assay to identify small molecule agonists of the AP-1 signaling pathway (AID 1159526; calls by dose curve).
Test [10] addresses Retinoic acid receptor RXR-alpha (Homo sapiens) (UniProt P19793). In words: qHTS assay to identify small molecule agonists of the RXR signaling pathway (AID 1159527; calls by dose curve; note: nearly all actives have a fitted effect of over 35% in size). The gist of the method: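 Beta-lactamase reporter assay, agonist format. Engineered HEK 293T line, charcoal-stripped FBS at 2%, overnight (16 hr) exposure, fluorescence at 460 and 530 nm after 405 nm excitation.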

A short description of test [11]: qHTS assay to identify small molecule agonists of the RXR signaling pathway - cell viability counter screen (AID 1159529). Note: nearly all actives have a fitted effect of over 50% in size. Note: potency is the fitted concentration of half-maximal effect. The gist of the method:
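Same-well viability check after the LiveBLAzer FRET read: CellTiter-Glo added, luminescence measured after 30 min at room temperature. Reporter HEK 293T cells had been treated with compounds for 16 hr following a 5 hr preincubation.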

Test [12] in a line: qHTS assay to identify small molecule antagonists of the retinoid acid receptor (RAR) signaling pathway - cell viability counter screen (AID 1159551). Note: nearly all actives have a fitted effect of over 35% in size. The gist of the method: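 Luminescent ATP quantitation (CellTiter-Glo) gave cell viability in C3RL4 cells exposed to test chemicals for 6 h at 37 C alongside 1 uM final retinol.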
A short description of test [13]: qHTS assay to identify small molecule antagonists of the retinoic acid receptor (RAR) signaling pathway (AID 1159552; note: nearly all actives have a fitted effect of over 50% in size; note: potency is the fitted concentration of half-maximal effect). In short, it runs like this: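 Readout: luciferase luminescence, 30 min post-reagent at RT. Setup: C3RL4 RARE reporter cells, compounds plus retinol 1 uM final, 6 hr incubation at 37 C and 5% CO2.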
Test [14] can be described thus: qHTS assay to identify small molecule agonists of the retinoic acid receptor (RAR) signaling pathway (AID 1159553). The settings on record: C3RL4 RARE luciferase reporter, agonist, 6 h; activation: at 73.3 µM (top of the series) unless noted. The gist of the method: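 Luminescence from a RARE-driven luciferase reporter in C3RL4 cells served as the read-out, measured after 30 min with detection reagent at room temperature. Compounds in DMSO were applied for 6 hr at 37 C following overnight seeding.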

Test [15] is described as follows: qHTS assay to identify small molecule antagonists of the estrogen related receptor (ERR) signaling pathway - cell viability counter screen (AID 1224818).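 Note: viability measured after 17.5 h of compound exposure.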 In short, it runs like this:
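Multiplexed counter screen to separate cytotoxic compounds from true ERR modulators. ERR cells received DMSO-dissolved compounds after a 6 h pre-incubation, were exposed 17.5 h at 37 C, then assayed with CellTiter-Fluor fluorescence.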

Test [16] in a line: qHTS assay to identify small molecule antagonists of the estrogen related receptor signaling pathway with the pleiotropic PPARgamma coactivator (PGC) cell viability counter screen (AID 1224822;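 note: viability read after 17.5 h compound exposure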). In short, it runs like this:
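Cells: PGC/ERR, 2,000/well, 1536-well format. Pre-incubation 6 h, 37 C/5% CO2. Compound exposure 17.5 h, 37 C. Detection: CellTiter-Fluor, 30 min, fluorescence.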

Records with an inconclusive call do not appear. More than one record can exist for a structure, and the calls need not agree. The source made the active and inactive calls. Unless noted, calls come from the whole dose curve; as a rule, active = well fitted curve in the direction sought with a large enough effect in the repeat runs; inconclusive = weak or mixed curves; inactive = no such curve, though single readings can be large; an effect the other way counts as inactive or inconclusive.

Retinoic acid receptor RXR-alpha (Homo sapiens), sequence (P19793 whole entry, looked up): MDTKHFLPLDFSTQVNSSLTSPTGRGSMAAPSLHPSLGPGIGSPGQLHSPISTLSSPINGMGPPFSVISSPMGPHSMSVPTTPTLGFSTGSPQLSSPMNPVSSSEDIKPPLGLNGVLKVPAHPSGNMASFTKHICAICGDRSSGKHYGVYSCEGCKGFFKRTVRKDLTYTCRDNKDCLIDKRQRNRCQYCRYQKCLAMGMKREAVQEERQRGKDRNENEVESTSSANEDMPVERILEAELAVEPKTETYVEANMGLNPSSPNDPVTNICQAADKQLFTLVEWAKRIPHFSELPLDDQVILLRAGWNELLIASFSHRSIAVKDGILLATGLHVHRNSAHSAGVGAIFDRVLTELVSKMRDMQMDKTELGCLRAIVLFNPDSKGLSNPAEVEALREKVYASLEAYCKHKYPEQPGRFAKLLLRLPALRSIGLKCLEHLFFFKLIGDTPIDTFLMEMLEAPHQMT

`C=CCCCCCCCCCC`: the Potency entry in test [1], in [2], in test [3], in test [4], in [5] and in test [6] was “inactive” each time. Moreover, the Potency entry in test [7], in test [8], in test [9], in test [10], in test [11] and in [12] was “inactive” each time. The Potency result in test [13] is “inactive”.

Turning to `Brc1nc2ccccc2s1`, the Potency result in test [1], in [2], in test [3], in test [4], in [5] and in [6] was “inactive” throughout. For the same compound, the Potency entry in test [7], in test [8], in test [9], in [10], in test [11] and in test [12] was “inactive” throughout.

For `CCc1cccc2c3c([nH]c12)C(CC)(CC(=O)O)OCC3` (centres undefined), the Potency result in test [1], in test [2], in test [3], in [4], in test [5] and in [6] was “inactive” in each case. Also, the Potency result in test [7], in [8], in test [9], in test [10], in test [11] and in test [14] was “inactive” each time. Moreover, the compound was classed as inactive in test [15] and in [16].

As for `C=C1C[C@H]2[C@@H]3C=C(C)C4=CC(=O)CC[C@]4(C)[C@H]3CC[C@]2(C)[C@@]1(OC(C)=O)C(C)=O`, the Potency entry in test [1], in test [2], in [3], in test [4], in test [5] and in [6] was “inactive” in each case. Further, the Potency result in [7], in test [8], in test [9], in test [10], in test [11] and in test [12] was “inactive” in each case.

Consider `COCCOCCOCCO`, for which the Potency result in test [1], in test [2], in test [3], in test [4], in [5] and in [6] was “inactive” throughout. Also, the Potency entry in test [7], in test [8], in [9], in [10], in test [11] and in [12] was “inactive” each time. Further, the Potency result in [13] and in test [14] was “inactive” each time.

With `C[N+](C)(C)CCO`, the Potency result in test [1], in test [2], in [3], in [4], in test [5] and in test [6] was “inactive” in each case. Further, the Potency entry in test [7], in test [8], in test [9], in test [10], in test [11] and in test [12] was “inactive” each time. For the same compound, the outcome in test [15] and in [16] was inactive.

Take `CN(C)C`: the Potency entry in test [1], in [2], in test [3], in [4], in [5] and in test [6] was “inactive” in each case. For the same compound, the Potency entry in [8], in test [9], in test [10], in test [11] and in test [12] was “inactive” throughout.

Consider `CCC(Cc1c(I)cc(I)c(N)c1I)C(=O)O` (centres undefined), for which the Potency entry in test [1], in test [2], in test [3], in test [4], in test [5] and in [6] was “inactive” in each case. Besides, the Potency entry in [7], in test [8], in test [10], in test [11], in test [12] and in test [13] was “inactive” each time. Moreover, in [14], the Potency entry was “inactive”.

In the case of `Cc1ccc([N+](=O)[O-])c(C)c1`, the Potency result in [1], in test [2], in test [3], in test [4], in test [5] and in test [6] was “inactive” in each case. Moreover, the Potency result in test [9], in test [10], in test [12] and in test [14] was “inactive” each time. Also, the Potency in test [7] is 2.43 µM (active) and inactive; in test [8] it was 12.3 µM (active) and inactive; in test [11], 24.6 µM (active) and inactive; in test [13], 6.11 µM (active) and inactive.

With `[O-]/[N+](=N\O)c1ccccc1`, the Potency entry in test [1], in test [2], in [3], in test [4], in [5] and in [6] was “inactive” throughout. Also, the Potency result in test [7], in test [8], in test [9], in [10], in test [11] and in test [12] was “inactive” each time.
